This is an account of results in PubChem BioAssay.

Molecules are shown by their SMILES. Active and inactive are the calls of the source.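 Rule for the calls, unless noted: active = fluorescence slope after compound addition differing from the mean of all screened samples at 99.7% confidence, in either direction; inactive = the rest.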

Assay [1] can be described thus: inhibitors of TNFa-induced NFkB p65 translocation, primary screen, imaging, HUVEC, MLSMR starter and 10KST1 sets (AID 438;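 active = inhibition above 20% together with a positive visual image hit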;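 note: compound added about 3h40 before a 20 min TNFalpha stimulation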;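 for inhibition: signal is the nuclear over cytoplasmic p65 intensity ratio per well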). The settings on record: HUVEC TNFa-induced p65 nuclear translocation; cell count: measured here: nuclei count (cytotoxicity indicator), at 2.08 µM; inhibition: at 2 µM, stronger effect = higher value, 0% TNFa-plus-vehicle, 100% no-TNFa wells.
The nature of assay [2]: inhibitors of mutant huntingtin aggregation, primary screen, imaging, exon1htt(103Q)mCFP cells, high-content imaging (AID 483;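 active = visual image review flags a hit and inhibition of aggregation exceeds 20%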;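 note: compound exposure lasted 3 days before fixation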;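 for nuclei count: percent of the per-plate median nuclei count of sample wells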). As to conditions: exon1htt(103Q)mCFP cell line, aggregate imaging, at 2 µM; inhibition of aggregation: stronger effect = higher value; nuclei count: measured here: cell count, toxicity.
A short description of assay [3]: inhibitors of E-selectin induction by TNFa, primary screen, imaging, HUVEC, immunofluorescence, MLSMR starter and 10KST1 sets (AID 487;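 active = visually confirmed hit in the image check and inhibition above 20%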;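 for inhibition: signal is fraction of cell area covered by stained E-selectin grains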;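 for nuclei count: 100% = median nuclei count of all wells on the same plate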). The settings on record: HUVEC TNFalpha-induced E-selectin immunofluorescence imaging, at 2 µM; inhibition: stronger effect = higher value; nuclei count: measured here: cell number, toxicity.
The target in assay [4] is Voltage-gated potassium channel subunit beta-2 (Rattus norvegicus) (UniProt P62483). Briefly: KvBeta enzyme negative modulators, primary screen, biochemical, NADPH fluorescence (AID 622;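 active = fluorescence slope higher than the sample average by over 3 SD, cut at about -0.22 in these data, passing the limit was not always enough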;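 note: slope of raw intensity against log time taken from 70 to 1610 s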). The settings on record: recombinant KvBeta, 4-cyanobenzaldehyde reduction, at 10 µM, stronger effect = higher value.
Assay [5] shares this target. In words: KvBeta positive modulators, primary screen, biochemical, NADPH fluorescence (AID 623;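 active = NADPH fluorescence slope more negative than the mean of all samples by about 3 SD, 99.7% confidence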;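 note: fluorescence intensity change per second fitted from 20 to 320 s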). As to conditions: Recombinant KvBeta, NADPH fluorescence decrease slope, 10 min; at 10 µM; stronger effect = lower value.
Assay [6] deals with Alpha-2C adrenergic receptor (Homo sapiens) (UniProt P18825). In words: modulators of alpha2C/GIRK thallium flux, primary screen, cell-based, HEK293 alpha2C/GIRK1/2 (AID 624).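 Note: slope of fluorescence ratio to pre-addition baseline per second over 15 to 24 s.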 The settings on record: thallium flux BTC fluorescence, at 10 µM, actives lie on both sides.
Assay [7] can be described thus: inhibitors of Sendai virus-induced IRF3 signaling, primary screen, TLR/RLR signaling modifier project, cell-based, Sendai virus stimulus, luciferase, 10K MLSCN set (AID 602276;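 active = inhibition at or above 50% at 10 µM; inactive = inhibition below 50%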;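 note: firefly luciferase from ISG56 promoter only with Renilla not read in this screen; 0% = Sendai virus plus DMSO and 100% = medium plus DMSO without virus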). The settings on record: HEK293 RL24 IRF3 luciferase reporter, at 10 µM, stronger effect = higher value. Background: A reporter such as luciferase makes a cellular process visible.
A short description of assay [8]: inhibitors of poly I:C-induced TLR3 signaling, primary screen, cell-based, poly I:C stimulus, luciferase, 10K MLSCN set (AID 602277;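 active = inhibition of the reporter signal at or above 50%; inactive = inhibition below 50%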). As to conditions: HEK293-TLR3 RL24 IRF3 luciferase reporter, at 10 µM, stronger effect = higher value.

Sequence of Alpha-2C adrenergic receptor (Homo sapiens) (P18825 whole entry, looked up): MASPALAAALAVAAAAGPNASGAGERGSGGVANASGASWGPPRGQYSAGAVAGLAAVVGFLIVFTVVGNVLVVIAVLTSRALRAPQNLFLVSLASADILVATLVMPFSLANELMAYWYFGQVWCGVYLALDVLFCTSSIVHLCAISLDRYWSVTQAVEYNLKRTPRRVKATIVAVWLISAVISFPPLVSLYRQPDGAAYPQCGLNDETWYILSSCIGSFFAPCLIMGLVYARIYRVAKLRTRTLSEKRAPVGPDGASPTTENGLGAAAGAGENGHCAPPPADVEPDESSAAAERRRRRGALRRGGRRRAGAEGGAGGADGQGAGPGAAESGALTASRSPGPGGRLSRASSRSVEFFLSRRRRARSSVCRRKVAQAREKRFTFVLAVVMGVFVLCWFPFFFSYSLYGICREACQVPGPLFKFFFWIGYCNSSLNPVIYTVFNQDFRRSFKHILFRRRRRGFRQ
Sequence of Voltage-gated potassium channel subunit beta-2 (Rattus norvegicus) (P62483 whole entry, looked up): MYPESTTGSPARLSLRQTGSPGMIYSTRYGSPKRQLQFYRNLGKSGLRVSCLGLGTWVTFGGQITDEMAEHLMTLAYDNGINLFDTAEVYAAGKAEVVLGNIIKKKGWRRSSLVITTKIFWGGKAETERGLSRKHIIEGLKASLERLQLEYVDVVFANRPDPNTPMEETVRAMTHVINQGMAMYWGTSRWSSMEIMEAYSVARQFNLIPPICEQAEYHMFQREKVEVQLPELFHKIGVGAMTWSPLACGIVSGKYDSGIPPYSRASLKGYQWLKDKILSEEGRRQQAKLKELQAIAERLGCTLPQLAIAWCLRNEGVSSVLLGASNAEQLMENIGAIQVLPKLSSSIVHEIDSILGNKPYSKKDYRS

By inhibition is commonly meant the change of the read-out against control, counted positive when it falls. In the case of `Nc1cc(=O)[nH]c(SCC(=O)Nc2ccc(Br)cc2)n1`, the cell count in assay [1] was found to be 825. The inhibition in assay [1] is 8.2% (inactive); in assay [3] it was 18.9% (inactive); in assay [7], 1.99% (inactive); in assay [8], 4.12% (inactive). In addition, the inhibition of aggregation in assay [2] is -2.2% (inactive). Also, the nuclei count in assay [2] worked out at 108%; in assay [3], 128%. Moreover, in assay [4], the fluorescence slope is -0.507 (inactive). In assay [5], the NADPH fluorescence slope is 4.3e-05 (inactive). Moreover, the slope in assay [6] is 0.00582 (inactive).

On to `CCOC(=O)c1cc2c(=O)n3cccc(C)c3nc2n(CC2CCCO2)c1=NC(C)=O` (stereo not drawn), for which the cell count in assay [1] was 435. Also, the inhibition was 28.2% (inactive) in assay [1], -17.2% (inactive) in assay [3], 3.59% (inactive) in assay [7] and 8.19% (inactive) in assay [8]. The inhibition of aggregation in assay [2] is -1.4% (inactive). Also, the nuclei count in assay [2] amounted to 117%; in assay [3], 114%. The fluorescence slope in assay [4] is -0.295 (inactive). The NADPH fluorescence slope in assay [5] was -2.5e-05 (inactive). In assay [6], the slope is 0.00401 (inactive).

Regarding `COc1cc(S(=O)(=O)N(C)C)ccc1F`, in assay [1], the cell count was determined as 333. Also, the inhibition in assay [1] was -4.5% (inactive); in assay [3], -114% (inactive); in assay [7], 17.1% (inactive); in assay [8], 9.1% (inactive). Moreover, the inhibition of aggregation in assay [2] is 5.9% (inactive). Moreover, the nuclei count in assay [2] stood at 87.4%; in assay [3], 116%. The fluorescence slope in assay [4] was -0.413 (inactive). Also, the NADPH fluorescence slope in assay [5] is -5e-05 (inactive). Further, in assay [6], the slope was 0.00561 (inactive).

As for `C/C=C/Cn1c(Br)nc2c1c(=O)[nH]c(=O)n2C`, the cell count in assay [1] was found to be 650. Besides, the inhibition in assay [1] is 10.6% (inactive); in assay [3], 20.1% (inactive); in assay [7], 15.1% (inactive); in assay [8] it was 10.7% (inactive). For the same molecule, the inhibition of aggregation in assay [2] is -10.8% (inactive). Besides, the nuclei count in assay [2] stood at 73%; in assay [3], 103%. Moreover, the fluorescence slope in assay [4] was -0.625 (inactive). Moreover, the NADPH fluorescence slope in assay [5] was -4.7e-05 (inactive). Besides, the slope in assay [6] was 0.00443 (inactive).

With `O=C(CCNS(=O)(=O)c1ccc(Cl)cc1)NCc1ccccn1`, in assay [1], the cell count came out at 609. The inhibition in assay [1] was -21.1% (inactive); in assay [3] it was 0.3% (inactive); in assay [7], 17.1% (inactive); in assay [8], 21.6% (inactive). Moreover, the inhibition of aggregation in assay [2] is 5.7% (inactive). The nuclei count in assay [2] stood at 78.6%; in assay [3], 101%. Moreover, the fluorescence slope in assay [4] is -0.318 (inactive). Moreover, the NADPH fluorescence slope in assay [5] was 8.2e-06 (inactive). Further, the slope in assay [6] is 0.00312 (inactive).

Turning to `COc1ccc(NC(=O)CSc2nnc(-c3ccccc3C)n2C)cc1`, the cell count in assay [1] came out at 661. Further, the inhibition in assay [1] is 1.6% (inactive); in assay [3] it was 81.4% (active); in assay [7] it was 5.44% (inactive); in assay [8], 28.1% (inactive). In addition, the inhibition of aggregation in assay [2] was 3.2% (inactive). The nuclei count was 121% in assay [2] and 111% in assay [3]. Besides, the fluorescence slope in assay [4] was -0.422 (inactive). Besides, the NADPH fluorescence slope in assay [5] is -3.9e-05 (inactive). Moreover, the slope in assay [6] was 0.0036 (inactive).

For the molecule `O=C(NC1CCN(Cc2nnnn2CCc2ccccc2)CC1)c1ccccc1F`, in assay [1], the cell count came to 744. In addition, the inhibition in assay [1] is 0% (inactive); in assay [3] it was -44.2% (inactive); in assay [7] it was 11.5% (inactive); in assay [8], 27.2% (inactive). In addition, the inhibition of aggregation in assay [2] was -8.8% (inactive). Besides, the nuclei count in assay [2] was determined as 99.7%; in assay [3] it was 116%. Also, the fluorescence slope in assay [4] is -0.295 (inactive). In addition, the NADPH fluorescence slope in assay [5] was -3.3e-06 (inactive). Also, in assay [6], the slope was 0.00487 (inactive).

For the molecule `COc1ccc(S(=O)(=O)N2CCC(C(=O)c3ccc4c(c3)OCCO4)CC2)cc1`, the cell count in assay [1] is 298. The inhibition in assay [1] is -0.7% (inactive); in assay [3], -51.9% (inactive); in assay [7], -3.88% (inactive); in assay [8], 12.1% (inactive). In addition, the inhibition of aggregation in assay [2] was 14.2% (inactive). The nuclei count is 157% in assay [2] and 119% in assay [3]. The fluorescence slope in assay [4] was -0.461 (inactive). The NADPH fluorescence slope in assay [5] is -8e-05 (inactive). Besides, the slope in assay [6] was 0.00739 (inactive).
